In the supplement of paper PMC11732987, “Enantioselective OTUD7B fragment discovery through chemoproteomics screening and high-throughput optimisation” (Communications Chemistry, 2025):

Columns and labels:
Assay in all cases: log2 ratio of Biotin-Ahx-Ub-VS probe labelling (fragment/DMSO); higher = less target engagement (more negative = stronger competition), active = hit call of the paper (q ≤ 0.05, log2 ratio ≤ -1)
Settings in all cases: compound concentration: 200 uM; treatment time: 3 h
USP42 = target: T1, USP42 (UniProt Q9H9J4)
T1 sequence (whole entry): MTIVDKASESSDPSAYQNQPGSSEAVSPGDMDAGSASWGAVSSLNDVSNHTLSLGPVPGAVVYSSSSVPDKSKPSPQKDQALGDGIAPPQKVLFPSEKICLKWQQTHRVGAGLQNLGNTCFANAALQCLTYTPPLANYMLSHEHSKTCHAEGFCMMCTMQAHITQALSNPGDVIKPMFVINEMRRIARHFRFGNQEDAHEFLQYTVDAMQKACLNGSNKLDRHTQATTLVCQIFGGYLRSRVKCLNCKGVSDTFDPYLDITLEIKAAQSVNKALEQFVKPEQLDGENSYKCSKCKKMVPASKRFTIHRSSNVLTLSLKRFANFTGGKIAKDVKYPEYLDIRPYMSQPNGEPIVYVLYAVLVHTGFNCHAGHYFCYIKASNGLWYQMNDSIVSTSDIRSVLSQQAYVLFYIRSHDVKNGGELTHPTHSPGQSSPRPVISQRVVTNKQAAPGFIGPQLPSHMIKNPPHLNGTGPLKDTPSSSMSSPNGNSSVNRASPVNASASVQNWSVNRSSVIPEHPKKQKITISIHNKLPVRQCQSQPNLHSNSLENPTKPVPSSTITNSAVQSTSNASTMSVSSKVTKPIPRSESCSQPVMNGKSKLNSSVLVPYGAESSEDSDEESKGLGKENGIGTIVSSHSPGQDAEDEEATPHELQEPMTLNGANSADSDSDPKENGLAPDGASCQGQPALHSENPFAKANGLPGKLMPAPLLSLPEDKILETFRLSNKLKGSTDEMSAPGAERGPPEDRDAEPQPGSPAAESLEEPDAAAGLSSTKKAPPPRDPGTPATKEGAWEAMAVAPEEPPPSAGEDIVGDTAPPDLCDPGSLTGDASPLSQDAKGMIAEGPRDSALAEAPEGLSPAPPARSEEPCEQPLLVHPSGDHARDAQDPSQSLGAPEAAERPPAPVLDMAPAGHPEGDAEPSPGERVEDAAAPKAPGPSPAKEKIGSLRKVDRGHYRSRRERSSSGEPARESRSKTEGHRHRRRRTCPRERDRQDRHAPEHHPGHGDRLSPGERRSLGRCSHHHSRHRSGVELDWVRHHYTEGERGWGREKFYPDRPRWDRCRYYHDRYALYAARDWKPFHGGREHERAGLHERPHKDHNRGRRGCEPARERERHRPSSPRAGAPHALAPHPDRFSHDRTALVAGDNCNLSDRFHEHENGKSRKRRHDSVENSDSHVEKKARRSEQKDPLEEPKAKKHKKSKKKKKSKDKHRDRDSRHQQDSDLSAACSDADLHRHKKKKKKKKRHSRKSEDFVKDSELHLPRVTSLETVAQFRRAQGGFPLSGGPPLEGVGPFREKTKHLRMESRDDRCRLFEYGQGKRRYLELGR
Summary of the method: (§1)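 Using Biotin-Ahx-Ub-VS at 0.5 µM final for 1 h, DUBs were labelled in HEK293T lysate (495 µg per sample) that had first been treated in triplicate with fragment at 200 µM or vehicle for 3 h. NeutrAvidin enrichment, LysC and trypsin digestion and diaPASEF LC-MS/MS followed. Spectronaut label-free quantities were global-median-normalised. Values are average log2 fragment/vehicle ratios by unpaired t-test, using proteins with ≥2 unique peptides.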

USP46 = USP46 (UniProt P62068)
USP46, sequence (P62068 whole entry): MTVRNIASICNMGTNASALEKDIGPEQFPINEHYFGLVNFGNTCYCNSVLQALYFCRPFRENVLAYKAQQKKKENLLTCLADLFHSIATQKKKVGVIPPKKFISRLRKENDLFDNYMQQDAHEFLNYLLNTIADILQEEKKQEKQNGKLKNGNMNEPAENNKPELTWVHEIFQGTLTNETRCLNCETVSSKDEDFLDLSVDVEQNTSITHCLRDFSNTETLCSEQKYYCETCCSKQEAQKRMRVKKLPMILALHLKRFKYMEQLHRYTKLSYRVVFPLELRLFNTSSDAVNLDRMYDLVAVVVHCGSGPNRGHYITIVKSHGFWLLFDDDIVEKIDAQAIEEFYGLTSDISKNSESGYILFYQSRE
Summary of the method: as §1

USP47 = target: T2, USP47 (UniProt Q96K76)
T2 sequence (whole entry): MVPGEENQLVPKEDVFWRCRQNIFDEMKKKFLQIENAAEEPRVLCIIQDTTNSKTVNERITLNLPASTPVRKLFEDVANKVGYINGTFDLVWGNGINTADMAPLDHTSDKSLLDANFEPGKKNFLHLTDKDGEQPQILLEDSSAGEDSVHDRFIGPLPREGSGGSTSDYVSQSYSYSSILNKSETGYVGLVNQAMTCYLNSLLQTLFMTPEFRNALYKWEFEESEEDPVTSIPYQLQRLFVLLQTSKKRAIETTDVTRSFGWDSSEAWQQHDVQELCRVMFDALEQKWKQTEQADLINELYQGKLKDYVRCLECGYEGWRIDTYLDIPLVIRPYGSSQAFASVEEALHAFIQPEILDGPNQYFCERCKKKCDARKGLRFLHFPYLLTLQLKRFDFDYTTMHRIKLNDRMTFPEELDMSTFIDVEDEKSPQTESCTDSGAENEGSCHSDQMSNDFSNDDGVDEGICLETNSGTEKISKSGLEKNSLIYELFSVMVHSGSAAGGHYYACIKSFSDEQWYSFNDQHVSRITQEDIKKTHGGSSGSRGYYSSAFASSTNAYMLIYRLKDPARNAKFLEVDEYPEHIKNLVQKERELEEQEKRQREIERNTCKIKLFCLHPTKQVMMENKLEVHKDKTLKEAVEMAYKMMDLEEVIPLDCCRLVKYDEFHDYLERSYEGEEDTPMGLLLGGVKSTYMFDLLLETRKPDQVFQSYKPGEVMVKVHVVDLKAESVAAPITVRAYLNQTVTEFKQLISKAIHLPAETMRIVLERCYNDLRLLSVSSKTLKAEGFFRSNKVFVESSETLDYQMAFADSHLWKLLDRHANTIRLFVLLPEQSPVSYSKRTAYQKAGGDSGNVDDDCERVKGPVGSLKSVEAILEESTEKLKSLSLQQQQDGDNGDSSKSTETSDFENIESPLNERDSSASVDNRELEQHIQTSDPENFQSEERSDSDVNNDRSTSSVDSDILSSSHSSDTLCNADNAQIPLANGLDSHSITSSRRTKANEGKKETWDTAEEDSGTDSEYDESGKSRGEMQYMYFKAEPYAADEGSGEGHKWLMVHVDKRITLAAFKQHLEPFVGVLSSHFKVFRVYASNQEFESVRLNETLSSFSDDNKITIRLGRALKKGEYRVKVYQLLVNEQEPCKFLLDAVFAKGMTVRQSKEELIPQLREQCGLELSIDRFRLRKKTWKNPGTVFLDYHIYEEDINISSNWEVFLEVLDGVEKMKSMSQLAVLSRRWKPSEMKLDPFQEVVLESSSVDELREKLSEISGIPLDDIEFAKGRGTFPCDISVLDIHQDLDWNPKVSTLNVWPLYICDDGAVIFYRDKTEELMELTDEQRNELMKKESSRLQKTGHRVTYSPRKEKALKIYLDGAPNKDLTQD
Summary of the method: as §1

USP48 = target: T3, USP48 (UniProt Q86UV5)
T3 sequence (whole entry): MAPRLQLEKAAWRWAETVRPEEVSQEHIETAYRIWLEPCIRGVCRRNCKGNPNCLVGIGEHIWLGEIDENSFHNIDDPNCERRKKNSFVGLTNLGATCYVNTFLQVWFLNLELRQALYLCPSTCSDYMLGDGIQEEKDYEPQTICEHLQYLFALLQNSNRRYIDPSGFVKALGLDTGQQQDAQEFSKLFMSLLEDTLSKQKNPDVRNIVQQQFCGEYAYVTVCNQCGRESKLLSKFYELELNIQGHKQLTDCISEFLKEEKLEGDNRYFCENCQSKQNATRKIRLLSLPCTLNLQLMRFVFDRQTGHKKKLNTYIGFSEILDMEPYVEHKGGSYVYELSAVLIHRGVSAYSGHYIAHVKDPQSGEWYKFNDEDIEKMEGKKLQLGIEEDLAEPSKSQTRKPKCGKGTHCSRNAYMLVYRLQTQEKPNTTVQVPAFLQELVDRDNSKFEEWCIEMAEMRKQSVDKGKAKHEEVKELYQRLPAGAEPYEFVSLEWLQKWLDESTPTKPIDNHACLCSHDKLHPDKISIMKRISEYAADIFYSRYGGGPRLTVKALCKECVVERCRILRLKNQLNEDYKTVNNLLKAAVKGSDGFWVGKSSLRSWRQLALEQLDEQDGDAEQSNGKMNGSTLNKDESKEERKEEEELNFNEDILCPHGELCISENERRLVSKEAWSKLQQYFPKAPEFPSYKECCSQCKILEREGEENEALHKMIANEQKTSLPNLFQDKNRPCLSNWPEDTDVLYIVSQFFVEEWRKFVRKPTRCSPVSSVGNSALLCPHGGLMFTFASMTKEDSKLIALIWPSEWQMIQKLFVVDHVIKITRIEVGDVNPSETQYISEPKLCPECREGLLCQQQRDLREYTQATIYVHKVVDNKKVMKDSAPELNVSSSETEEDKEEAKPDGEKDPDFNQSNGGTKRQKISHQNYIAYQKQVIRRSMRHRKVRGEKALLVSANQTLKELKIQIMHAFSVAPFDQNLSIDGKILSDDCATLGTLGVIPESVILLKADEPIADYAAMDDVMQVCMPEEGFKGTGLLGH
Summary of the method: as §1

USP5 = target: T4, USP5 (UniProt P45974)
T4 sequence (whole entry): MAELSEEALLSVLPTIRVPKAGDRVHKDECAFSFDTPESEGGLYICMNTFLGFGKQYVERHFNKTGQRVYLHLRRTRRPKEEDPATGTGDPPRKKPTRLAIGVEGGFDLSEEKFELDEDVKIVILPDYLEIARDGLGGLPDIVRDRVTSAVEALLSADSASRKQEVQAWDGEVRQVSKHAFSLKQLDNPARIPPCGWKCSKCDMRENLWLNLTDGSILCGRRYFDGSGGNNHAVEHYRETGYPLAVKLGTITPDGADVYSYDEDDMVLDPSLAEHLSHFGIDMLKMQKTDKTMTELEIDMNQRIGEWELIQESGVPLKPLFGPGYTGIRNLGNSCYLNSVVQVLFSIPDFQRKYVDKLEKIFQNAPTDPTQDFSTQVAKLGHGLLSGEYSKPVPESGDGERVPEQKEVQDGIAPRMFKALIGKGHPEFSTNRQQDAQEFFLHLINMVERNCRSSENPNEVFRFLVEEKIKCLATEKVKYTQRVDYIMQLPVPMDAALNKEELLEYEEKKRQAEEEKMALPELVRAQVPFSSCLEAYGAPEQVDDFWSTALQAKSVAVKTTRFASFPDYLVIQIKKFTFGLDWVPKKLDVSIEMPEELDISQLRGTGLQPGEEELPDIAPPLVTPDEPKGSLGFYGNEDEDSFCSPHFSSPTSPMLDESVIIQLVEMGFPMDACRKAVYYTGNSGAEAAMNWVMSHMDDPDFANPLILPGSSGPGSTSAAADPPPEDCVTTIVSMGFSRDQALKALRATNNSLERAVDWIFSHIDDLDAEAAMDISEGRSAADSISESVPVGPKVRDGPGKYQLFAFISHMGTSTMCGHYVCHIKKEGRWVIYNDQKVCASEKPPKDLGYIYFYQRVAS
Summary of the method: as §1

USP54 = USP54 (UniProt Q70EL1)
USP54, sequence (Q70EL1 whole entry): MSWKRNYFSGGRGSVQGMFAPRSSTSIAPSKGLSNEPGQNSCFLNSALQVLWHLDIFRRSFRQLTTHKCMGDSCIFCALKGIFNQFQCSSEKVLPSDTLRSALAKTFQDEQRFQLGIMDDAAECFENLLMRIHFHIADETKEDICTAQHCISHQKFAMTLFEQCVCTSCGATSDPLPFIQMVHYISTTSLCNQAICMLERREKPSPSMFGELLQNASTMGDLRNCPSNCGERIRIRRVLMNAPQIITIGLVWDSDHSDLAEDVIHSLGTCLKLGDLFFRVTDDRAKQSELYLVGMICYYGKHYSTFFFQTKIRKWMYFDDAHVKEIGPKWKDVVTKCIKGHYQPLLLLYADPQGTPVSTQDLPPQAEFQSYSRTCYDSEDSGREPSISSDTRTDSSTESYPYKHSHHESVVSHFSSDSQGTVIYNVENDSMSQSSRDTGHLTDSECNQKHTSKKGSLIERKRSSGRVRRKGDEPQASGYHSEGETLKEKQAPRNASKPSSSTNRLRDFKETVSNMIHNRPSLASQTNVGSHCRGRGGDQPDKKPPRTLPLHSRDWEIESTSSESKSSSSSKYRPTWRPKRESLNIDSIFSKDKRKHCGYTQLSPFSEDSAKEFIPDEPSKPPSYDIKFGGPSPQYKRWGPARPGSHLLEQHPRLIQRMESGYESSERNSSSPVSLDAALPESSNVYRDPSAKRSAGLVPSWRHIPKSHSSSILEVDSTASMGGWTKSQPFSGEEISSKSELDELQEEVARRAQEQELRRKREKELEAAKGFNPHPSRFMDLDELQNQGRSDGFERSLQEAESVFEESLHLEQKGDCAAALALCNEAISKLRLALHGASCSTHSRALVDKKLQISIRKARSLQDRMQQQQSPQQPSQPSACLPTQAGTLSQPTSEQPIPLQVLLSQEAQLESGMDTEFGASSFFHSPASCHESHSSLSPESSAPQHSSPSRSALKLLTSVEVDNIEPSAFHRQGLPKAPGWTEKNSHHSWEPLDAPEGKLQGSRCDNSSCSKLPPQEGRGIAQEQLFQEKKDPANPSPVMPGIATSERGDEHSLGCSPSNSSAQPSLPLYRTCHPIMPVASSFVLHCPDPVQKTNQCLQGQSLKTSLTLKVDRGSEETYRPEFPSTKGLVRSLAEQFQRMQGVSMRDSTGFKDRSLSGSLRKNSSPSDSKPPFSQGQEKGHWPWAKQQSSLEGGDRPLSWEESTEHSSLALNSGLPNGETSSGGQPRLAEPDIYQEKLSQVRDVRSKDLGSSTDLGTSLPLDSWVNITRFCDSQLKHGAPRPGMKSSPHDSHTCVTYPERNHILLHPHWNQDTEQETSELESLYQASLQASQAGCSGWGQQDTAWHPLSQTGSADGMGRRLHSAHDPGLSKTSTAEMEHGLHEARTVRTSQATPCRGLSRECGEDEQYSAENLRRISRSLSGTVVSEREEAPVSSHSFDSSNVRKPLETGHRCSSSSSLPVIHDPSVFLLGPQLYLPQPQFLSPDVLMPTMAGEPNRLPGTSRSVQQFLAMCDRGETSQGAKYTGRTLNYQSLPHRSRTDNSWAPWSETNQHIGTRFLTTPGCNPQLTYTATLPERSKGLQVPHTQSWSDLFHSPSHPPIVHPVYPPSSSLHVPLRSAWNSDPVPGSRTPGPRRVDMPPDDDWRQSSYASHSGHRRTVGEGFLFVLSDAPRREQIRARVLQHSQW
Summary of the method: as §1

USP7 = USP7 (UniProt Q93009)
USP7, sequence (Q93009 whole entry, looked up): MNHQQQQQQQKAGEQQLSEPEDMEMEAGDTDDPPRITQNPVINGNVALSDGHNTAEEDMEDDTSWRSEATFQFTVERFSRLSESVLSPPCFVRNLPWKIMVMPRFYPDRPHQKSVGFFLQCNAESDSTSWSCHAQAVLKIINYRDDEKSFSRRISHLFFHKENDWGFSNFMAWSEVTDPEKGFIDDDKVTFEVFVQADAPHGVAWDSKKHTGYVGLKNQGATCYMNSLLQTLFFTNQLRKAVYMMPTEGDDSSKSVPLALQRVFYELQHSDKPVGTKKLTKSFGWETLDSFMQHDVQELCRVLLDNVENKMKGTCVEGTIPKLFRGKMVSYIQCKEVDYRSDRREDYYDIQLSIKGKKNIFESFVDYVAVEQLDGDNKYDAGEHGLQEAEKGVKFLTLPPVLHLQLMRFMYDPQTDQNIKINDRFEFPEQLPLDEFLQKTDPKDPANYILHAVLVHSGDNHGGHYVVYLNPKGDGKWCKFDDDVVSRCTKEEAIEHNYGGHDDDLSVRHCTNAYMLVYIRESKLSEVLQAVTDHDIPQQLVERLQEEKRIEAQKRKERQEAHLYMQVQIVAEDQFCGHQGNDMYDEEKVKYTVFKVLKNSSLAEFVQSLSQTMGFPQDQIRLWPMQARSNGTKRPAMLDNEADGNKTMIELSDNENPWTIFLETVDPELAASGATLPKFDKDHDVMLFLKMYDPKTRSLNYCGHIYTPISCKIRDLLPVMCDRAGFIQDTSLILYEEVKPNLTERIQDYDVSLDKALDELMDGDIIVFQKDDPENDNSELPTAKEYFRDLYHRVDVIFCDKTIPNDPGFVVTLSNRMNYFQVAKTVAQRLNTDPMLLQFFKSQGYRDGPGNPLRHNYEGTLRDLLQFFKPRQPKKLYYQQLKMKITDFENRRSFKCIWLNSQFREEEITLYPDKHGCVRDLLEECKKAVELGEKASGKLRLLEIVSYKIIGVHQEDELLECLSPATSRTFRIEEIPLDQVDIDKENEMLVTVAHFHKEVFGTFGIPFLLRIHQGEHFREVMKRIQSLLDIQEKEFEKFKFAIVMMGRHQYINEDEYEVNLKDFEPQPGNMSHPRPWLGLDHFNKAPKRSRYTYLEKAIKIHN
Summary of the method: as §1

USP8 = target: T5, USP8 (UniProt P40818)
T5 sequence (whole entry): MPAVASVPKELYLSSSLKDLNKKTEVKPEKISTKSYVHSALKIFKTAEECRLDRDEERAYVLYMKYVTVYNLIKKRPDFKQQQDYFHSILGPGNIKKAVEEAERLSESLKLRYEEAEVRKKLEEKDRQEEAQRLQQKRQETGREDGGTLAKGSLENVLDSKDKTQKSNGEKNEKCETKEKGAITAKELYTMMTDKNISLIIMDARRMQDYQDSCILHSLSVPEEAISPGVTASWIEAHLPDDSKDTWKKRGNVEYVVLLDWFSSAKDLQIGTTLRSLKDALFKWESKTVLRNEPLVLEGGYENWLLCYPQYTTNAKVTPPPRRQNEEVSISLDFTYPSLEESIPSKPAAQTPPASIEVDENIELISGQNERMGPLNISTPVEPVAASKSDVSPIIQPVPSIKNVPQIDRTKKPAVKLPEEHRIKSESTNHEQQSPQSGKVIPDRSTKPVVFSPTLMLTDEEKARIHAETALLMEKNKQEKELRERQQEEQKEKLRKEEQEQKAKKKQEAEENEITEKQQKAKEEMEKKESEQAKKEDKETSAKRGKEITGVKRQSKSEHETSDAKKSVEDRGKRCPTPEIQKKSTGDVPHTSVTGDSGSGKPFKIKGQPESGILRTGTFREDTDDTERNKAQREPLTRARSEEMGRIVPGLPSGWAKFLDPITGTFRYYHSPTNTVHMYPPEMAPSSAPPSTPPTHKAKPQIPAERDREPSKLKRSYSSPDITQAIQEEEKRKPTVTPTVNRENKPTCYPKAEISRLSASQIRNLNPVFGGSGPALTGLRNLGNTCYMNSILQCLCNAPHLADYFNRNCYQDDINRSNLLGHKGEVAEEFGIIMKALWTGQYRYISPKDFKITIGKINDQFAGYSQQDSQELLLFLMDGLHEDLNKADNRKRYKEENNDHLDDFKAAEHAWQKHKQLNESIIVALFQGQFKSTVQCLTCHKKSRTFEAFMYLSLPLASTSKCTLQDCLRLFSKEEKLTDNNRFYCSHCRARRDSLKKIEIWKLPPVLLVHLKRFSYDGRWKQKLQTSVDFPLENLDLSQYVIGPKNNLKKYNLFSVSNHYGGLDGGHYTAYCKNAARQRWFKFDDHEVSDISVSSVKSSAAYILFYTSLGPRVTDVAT
Summary of the method: as §1

Measured: log2 ratio of Biotin-Ahx-Ub-VS probe labelling

O=C(CCl)NC1CCC2(CC1)OCCO2
inactive: USP42 -0.0532 | USP46 -0.121 | USP47 0.154 | USP48 -0.263 | USP5 -0.0178 | USP54 0.457 | USP7 -0.157 | USP8 -0.255
